40 compounds from PubChem BioAssay (NCI) can be followed below.

The panel holds about 83,000 compounds, 20% with a hit somewhere; the sample as a whole holds those more often.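 Results are percent growth after 48 hours of single-concentration exposure. 100 means growth as in untreated cells, lower positive values show inhibition; negative values down to -100 show cell death.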 Activity calls are given as the source filed them.

The assay concerns ACHN renal. The assay is described as follows: NCI-60 one-dose screen, 48 h (100 = growth as untreated, 0 = no growth, -100 = all killed). Conditions: 10 µM unless noted. The procedure:
Growth inhibition of the ACHN human tumor cell line is measured as a screen for anti-cancer activity. Cells are grown in 96 well plates and exposed to the test compound for 48 hours. Compounds are tested at a single concentration, which is 10^-5 M for most compounds. The reported endpoint is percent growth (GI% or GIPRCNT), where numbers from 0 - 100% represent growth inhibition, and numbers from -100% - 0 represent cell death. For example, a value of 40 represents 60% growth inhibition. A value of 0 means no net growth occurred over the course of the experiment. A value of -40 indicates 40% of cells at the beginning of the experiment died by the end of the experiment. A value of -100 means all cells are dead at the end of the experiment.
NCI-60 Human Tumor Cell Lines Screen was performed using the standard one-dose NCI protocol, which is described in more detail at https://dtp.cancer.gov/discovery_development/nci-60/default.htm.
Compounds with GIPRCNT values below 10 were considered active. Activity score was based on GIPRCNT using the following formula: […]
Score is 0 for GIPRCNT values of 100 or above, 50 for GIPRCNT values of 0, and 100 for GIPRCNT values of -100.
In the case of `CSCc1ncc(-c2ccc(C(F)(F)F)cc2)c(NC2CCCCCC2)n1`, the growth was 77.9% [25 µM] (inactive).

Turning to `COc1ccc(NC(=O)/C=C(C)/C=C/C=C(C)/C=C/C2=C(C)CCCC2(C)C)cc1`, the growth was 54% (inactive).

On to `O=C1C=C(OCC=C(C(F)(F)F)C(F)(F)F)c2ccccc2C1=O`, for which the growth is 1.45% (active).

In the case of `COc1ccc(CN2C(=O)/C(=C\C(=O)c3ccc(OCCN4CCCCC4)cc3)c3ccccc32)cc1`, the growth is 48.7% (inactive).

On to `CCOC1=C(Cl)C(=O)C(OCC)=C(Cl)C1=O`, for which the growth was 106% (inactive).

As for `CCn1cnc(C[C@H](NC(=O)[C@@H](NC(=O)Nc2cc(C(F)(F)F)cc(C(F)(F)F)c2)C(C)(C)C)C(=O)OC)c1`, the growth was -95.8% [100 µM] (active).

With `O=C1C(Cl)=C(Nc2ccc(Nc3ccccc3)c(NC3=C(Cl)C(=O)c4ccccc4C3=O)c2)C(=O)c2ccccc21`, the growth is 34.4% (inactive).

In the case of `CC(C)(C)C(=O)CCCCCCCC/C=C/CCCC(O)c1ccco1` (stereo not given), the growth was 120% (inactive).

For the compound `COC(=O)[C@H](Cc1cn(C)cn1)NC(=O)[C@H](CC(=O)OCc1ccccc1)NC(=O)Nc1cc(C(F)(F)F)cc(C(F)(F)F)c1`, the growth is -98.6% [100 µM] (active).

For the compound `CC(=N\N=C(N)N)/C(=N/N=C(N)N)c1ccccc1`, the growth was 106% (inactive).

On to `COc1ccc2sc(-n3nc4nc5n(c(=O)c4c3N)-c3ccccc3Sc3ccccc3-5)nc2c1`, for which the growth was 72.3% (inactive).

Turning to `Cc1ccc(C(=O)Nc2ccc(CN3CCN(C)CC3)c(C(F)(F)F)c2)cc1C#Cc1cnc(N)c2ccc(F)cc12`, the growth was -100% (active).

As for `C/C(=C\c1ccc2ccccc2c1)[N+](=O)[O-]`, the growth was -74.1% (active).

With `CCCCCCCCCC(C)NC(=O)CCl` (stereo not given), the growth is 93% (inactive).

Regarding `Cn1cnc2nc[nH]c2c1=S`, the growth was 97% (inactive).

As for `CC(C)(C)c1ccc([I+]c2ccc(C(C)(C)C)cc2)cc1`, the growth is 47.3% (inactive).

In the case of `CCCC[N+](C)(N)CCCC`, the growth is 99.7% (inactive).

In the case of `O=C(Nc1ccc(-n2cc(-c3ccncc3)c(-c3ccc(Cl)c(O)c3)n2)cc1)c1ccc(Cl)c(Cl)c1`, the growth is 38.4% (inactive).

`CCCCCCCCCCCCOC(=O)/C=C\C(=O)NC(N)=O`: the growth is 88.4% (inactive).

`CC(=O)NCCN`: the growth is 97.2% (inactive).

As to `O=C(Nc1cccc(Cn2c(=O)[nH]c3ccc(Oc4ncccn4)cc3c2=O)c1)c1cccc(F)c1`, the growth was 80.9% (inactive).

On to `COc1ccc2oc(=O)cc(CN3C(=O)S/C(=C\c4ccc(Cl)cc4)C3=O)c2c1`, for which the growth is 105% (inactive).

Regarding `N/C(=N\O)c1ccncc1`, the growth was 103% (inactive).

In the case of `COc1ccc(C2CC(=O)c3c(O)cc(OC4OC(COC5OC(C)C(O)C(O)C5O)C(O)C(O)C4O)cc3O2)cc1O` (stereo not given), the growth was 117% (inactive).

As to `CCOC(=O)C1=C(C(F)(F)F)NC(=O)NC1CN1C(=O)c2ccccc2C1=O` (stereo not given), the growth is 120% (inactive).

On to `COC(=O)/C=C/c1cc(O)c2oc(-c3ccc(O)c(O)c3)c(C(=O)OC)c2c1`, for which the growth was 30.2% (inactive).

For `COc1cc(-c2nn(-c3ccc(NC(=O)c4ccc(Cl)c(C(F)(F)F)c4)cc3)cc2-c2ccncc2)ccc1Cl`, the growth is 18.2% (inactive).

`CCCCCCCCCCC(C[N+](C)(C)C/C=C/c1ccccc1)C(O)c1ccccc1` (stereo not given): the growth was 72.2% (inactive).

With `Cc1ccnc2c(NC(C)CCCN)cc(O)c(O)c12` (stereo not given), the growth is 99.5% (inactive).

For the compound `O=C(/C=C/c1c[nH]c2ccccc12)c1cc2ccccc2o1`, the growth is 103% (inactive).

On to `CCOC(=O)c1csc(-c2ccc(COC(=O)c3ccccc3)o2)n1`, for which the growth is 95% (inactive).

Turning to `CC(=O)N1N=C(c2ccc(Cl)cc2)CC1c1cn(-c2ccccc2)nc1-c1ccc([N+](=O)[O-])cc1` (stereo not given), the growth was 96.8% (inactive).

With `COc1cc(CCNc2cnc3cc(N)cc(N)c3n2)cc(OC)c1`, the growth is 106% (inactive).

As to `CCn1cc(C(=O)O)c(=O)c2cc(F)c(N3CCN(S(=O)(=O)c4ccc(Cl)cc4)CC3)cc21`, the growth is 28.7% (inactive).

Regarding `Clc1ccc(I)c2ccccc12`, the growth is 103% (inactive).

For `COc1cc([C@@H]2c3cc4c(cc3[C@H](O)[C@H]3COC[C@@H]23)OCO4)cc(OC)c1OC`, the growth was 78.2% (inactive).

Consider `Cc1c(CN(C)C)cc(C(C)C)cc1C(C)C`, for which the growth was 112% (inactive).

Take `CC(O)C(N)=O` (stereo not given): the growth is 104% (inactive).

With `COc1cc(-c2nn(-c3ccc(NC(=O)Nc4cc(C(F)(F)F)cc(C(F)(F)F)c4)cc3)cc2-c2ccncc2)ccc1Cl`, the growth is 4.08% (active).

Take `Oc1ccc2ccccc2c1/C=N\Nc1ccccn1`: the growth is 6.56% (active).
